From PubChem
MITF primary: human MITF inhibition, primary screen. AID 1259374. O75030. 0.91% of 650,000 active. inhibition, % at 2.6 µM. AlphaScreen MITF homodimerization, bead proximity signal; in the data active means inhibition above about 50%;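 further: 0% = vehicle wells with protein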
GPR151 activ: activates the human receptor GPR151; PathHunter beta-arrestin GPR151 cells, luminescence; activation, % at 11.2 µM; 1% of 650,000 active; AID 1508602; in the data active means activation above about 4.9%;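 further: 0% = median of compound wells and 100% = cells with positive control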
FBW7 act: activators of human E3 ligase FBW7. Q969H0. AlphaScreen FBW7–phospho-cyclin E peptide binding, activator screen. normalized activity (activation), % at 26.1 µM. 0.13% of 650,000 active; in the data active means normalized activity above about 1.9%;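 further: purified mutant Fbw7 with reduced substrate affinity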
Target sequence (Q969H0 whole entry, looked up): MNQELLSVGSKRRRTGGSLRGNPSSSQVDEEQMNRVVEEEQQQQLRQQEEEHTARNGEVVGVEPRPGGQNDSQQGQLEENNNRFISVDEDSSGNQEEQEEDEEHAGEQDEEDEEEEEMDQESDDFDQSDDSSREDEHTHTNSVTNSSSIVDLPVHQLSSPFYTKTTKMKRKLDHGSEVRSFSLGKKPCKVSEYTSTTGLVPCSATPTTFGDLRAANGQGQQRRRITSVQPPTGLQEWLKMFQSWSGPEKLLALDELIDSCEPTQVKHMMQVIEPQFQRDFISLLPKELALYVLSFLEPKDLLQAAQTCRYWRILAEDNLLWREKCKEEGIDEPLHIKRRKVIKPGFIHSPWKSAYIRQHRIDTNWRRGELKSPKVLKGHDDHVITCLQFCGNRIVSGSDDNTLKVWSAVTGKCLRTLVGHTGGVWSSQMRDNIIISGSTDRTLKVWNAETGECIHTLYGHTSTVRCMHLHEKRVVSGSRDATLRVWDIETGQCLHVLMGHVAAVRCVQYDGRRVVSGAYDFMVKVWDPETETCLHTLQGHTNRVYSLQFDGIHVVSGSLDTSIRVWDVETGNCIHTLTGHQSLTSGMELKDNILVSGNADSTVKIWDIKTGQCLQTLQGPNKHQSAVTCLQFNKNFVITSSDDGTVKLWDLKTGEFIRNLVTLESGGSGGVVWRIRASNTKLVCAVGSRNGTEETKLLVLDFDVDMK
TEAD-YAP block: TEAD-YAP interaction inhibition; HEK-TIYL cells, TEAD-Gal4/YAP UAS-luciferase luminescence; inhibition, % at 9.12 µM; 1.4% of 640,000 active; in the data active means inhibition above about 32%;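 further: 0% = median of test compound wells and 100% = reference inhibitor wells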
* hit, by the source's call; · = no result given. Sampled rows, rich in hits. Any-hit rate of the full collection: about 3.5%.

SMILES	MITF primary	GPR151 activ	FBW7 act	TEAD-YAP block
CCOc1ccc(NC(=O)COc2cccc3ccc(N4CCCC4)nc23)cc1	-4.8	-0.7	-0.1	-8.8
O=C(Nc1nc2ccccc2[nH]1)c1ccc(Cl)cc1Cl	-10.1	-11.2	-0.2	83.9*
Cn1c(Nc2nc(NC3CC3)c3ncn(-c4ccsc4)c3n2)nc2ccccc21	9.3	-1.0	0.1	58.6*
c1ccc(CSc2nc3ccncc3[nH]2)cc1	-11.4	-2.0	0.2	56.7*
COc1cc(O)c(C)c(O)c1	14.3	-2.3	0.1	-4.3
Cc1ccc(-n2[nH]c(=O)c(-c3ccccn3)c2C)cc1	6.8	-5.1	-0.1	51.9*
COc1cc(NS(=O)(=O)c2ccc(-c3cc(C)no3)cc2)cc(OC)c1	-1.4	0.7	0.1	60.8*
O=C1NC(Cc2ccccc2)(Cc2ccccc2)C(=O)N1CC(=O)N1CCc2ccccc21	-9.3	-2.8	0.6	3.0
CCN(CC)c1ccc(C(NC(=O)C(C)C)c2ccc3cccnc3c2O)cc1 (stereo not drawn)	19.8	-1.3	-1.0	73.5*
Cc1ccc2nc(NCCNC(=O)N(C)C)c(C#N)cc2c1	2.9	0.0	0.2	-3.3
COC(=O)c1cc(OC)c(OC)cc1NC(=O)c1cc(Br)ccc1Cl	14.2	0.2	0.0	12.9
Cc1cc(-c2ccc(N=Nc3ccc4c(S(=O)(=O)O)cc(S(=O)(=O)O)c(N)c4c3O)c(C)c2)ccc1N=Nc1ccc2c(S(=O)(=O)O)cc(S(=O)(=O)O)c(N)c2c1O	77.6*	0.4	0.1	·
COc1ccc(/C(C)=N\NC(=O)c2ccccc2O)c(OC)c1	-3.1	-3.0	-0.1	85.2*
CCC(Sc1nc2n[nH]c(C)c2c(=N)n1-c1cccc(C)c1)C(=O)N(CC)CC (stereo not drawn)	4.5	0.0	-0.1	38.6*
CC(C)[C@@H](CO)Nc1ccc2ncc(-c3cccc(Cl)c3)n2n1	-1.8	-0.4	2.0*	5.5
O=C(CCC(=O)c1ccc(Br)cc1)Nc1cccnc1	4.7	-0.5	-0.2	-5.2
O=C(CC1(O)CCCCC1)N/N=C/c1cccs1	8.7	2.3	0.2	-4.8
CCOc1ccccc1NC(=O)C(C)N(c1ccc(Cl)cc1)S(C)(=O)=O (stereo not drawn)	2.6	-0.6	-0.3	6.3
COc1ccc(/C=C/C(=O)c2cccc(OC)c2)cc1	-0.5	-0.6	-0.1	-15.6
CC(C)c1ccc2oc(-c3cc(N)ccc3O)nc2c1	11.0	-3.6	-0.2	63.9*
CCOC(=O)C1=C(N)N(c2ccc(Cl)cc2)C2=C(C(=O)CC(C)(C)C2)C1c1ccc(SC)cc1 (stereo not drawn)	-2.0	-0.9	-0.1	3.5
O=[N+]([O-])c1ccc(Sc2nnc(Cc3ccccc3)o2)nc1	-2.3	1.3	-0.1	57.2*
CCC(=O)Oc1ccc(-c2nc(-c3ccc(OC)cc3)no2)cc1	0.9	-6.6	-0.1	43.6*
C=CCOc1ccc(/C=C2\SC(=S)N(CCCC(=O)O)C2=O)cc1	-3.3	3.0	-0.2	80.2*
COc1ccccc1N1CCN(Cc2ccco2)CC1	31.5	-0.8	0.2	-4.8
SMILES	MITF primary	GPR151 activ	FBW7 act	TEAD-YAP block
O=C(N/N=C/c1cccc(Cl)c1)C(=O)Nc1ccccc1Cl	15.9	-0.2	-0.1	-9.3
Cc1nn(C)c(C)c1NC(=S)Nc1ccc([N+](=O)[O-])cc1	34.6	0.4	0.3	-13.2
CCc1nc(SCC(=O)NCc2cccs2)c2c(C)c(C)sc2n1	4.2	-0.5	8.1*	-6.2
COc1ccc(-c2ncc(C(=O)NCc3cccc(C(F)(F)F)c3)s2)cc1	-0.1	-2.6	0.1	-1.6
CCCN(C(=O)c1ccc(Cl)cc1)c1c(C)n(C)n(-c2ccccc2)c1=O	2.7	-1.2	3.2*	-5.9
C(=C\c1ccc2c(c1)OCCO2)/c1ccc2c(c1)OCCO2	19.5	-10.0	1.3	97.1*
Cc1ccc(-n2c(O)c(/C=N/c3ccccn3)c(=O)[nH]c2=O)cc1	1.9	0.2	-0.1	0.5
O=C1c2ccccc2C(=O)N1Cc1nc2ccccc2c(=O)n1N(c1ccccc1)c1ccccc1	5.1	0.0	0.3	3.1
Cc1cccc(-n2nc([N+](=O)[O-])c(=Nc3ccccc3Br)n2O)c1	21.8	-0.3	0.1	-0.8
CCN(CC)c1ccc(NS(=O)(=O)c2ccc3c(c2)OCCN3C)c(C)c1	1.2	-0.3	-0.6	7.3
N#Cc1cc2cc3c(cc2nc1SCC(=O)NCc1ccc2c(c1)OCO2)OCCO3	17.7	0.4	0.1	50.2*
CN(Cc1cc(Cl)c2cccnc2c1O)C1CCCCC1	37.0	2.6	-0.9	82.8*
CC(C)C12CN3CC(C(C)C)(CN(C1)C3c1ccccc1Cl)C2=O (stereo not drawn)	4.1	-0.1	-0.1	-6.2
Oc1c(C(c2cccc(F)c2)N2CCC3(CC2)OCCO3)sc2ncnn12 (stereo not drawn)	5.8	-0.3	-0.1	3.0
O=C1CCC(CCNCc2cccnc2)N1CC1(c2ccccc2)CCOCC1 (stereo not drawn)	0.8	0.4	0.1	0.1
O=C(N/N=C/c1ccccc1)c1ccccc1[N+](=O)[O-]	5.0	0.7	0.0	-0.4
Cc1cccc(-c2nc(CS(=O)CC(=O)NC(C)C)c(C)o2)c1 (stereo not drawn)	7.1	0.8	-0.1	7.2
CCOC(=O)c1ccc(-n2c(C)c3cnc4nn(-c5ccccc5)c(=O)c-4cc3c2C)cc1	-4.4	-2.9	0.1	-5.0
CS(=O)(=O)NC1CCC(Nc2cc(Nc3ccccc3C(N)=O)c(C(F)(F)F)cn2)CC1 (stereo not drawn)	11.1	-2.1	0.8	98.0*
COCCNC(=O)c1c(C(F)(F)F)nc2c(OC)cccn12	7.7	-1.1	-0.2	3.9
Cc1ccc(/C=C2/SC(=S)N(CCS(=O)(=O)O)C2=O)o1	56.3*	0.8	-1.2	6.4
Cc1ccc(S(=O)(=O)/N=C(/NNC(=O)c2ccc([N+](=O)[O-])cc2)c2ccccc2)cc1	10.4	1.6	0.1	-15.2
CCOC(=O)CC(N)c1ccccc1F (stereo not drawn)	4.1	0.2	0.1	-2.5
N#C/C(=C\c1ccc(O)c(O)c1)c1nc(-c2ccc3c(c2)OCO3)cs1	58.0*	0.2	-0.3	18.2
OC(CNCC1CCCO1)COc1ccc(OCC(O)NCC2CCCO2)cc1 (stereo not drawn)	12.1	-0.7	2.3*	5.5
SMILES	MITF primary	GPR151 activ	FBW7 act	TEAD-YAP block
CCCNc1ccnc2c(-c3ccc(O)cc3)cnn12	-16.2	-1.5	0.0	96.8*
CC(C)C(=O)Nc1cccc(C(=O)Nc2cccc(O)c2)c1	13.9	-2.4	0.7	58.7*
O=C(Nc1ccc(Br)cn1)c1cccc2ccccc12	-8.9	-1.1	-0.1	32.2*
COc1cc(NC(=O)Cn2c(=O)oc3cc(S(=O)(=O)N4CCCC4)ccc32)ncn1	10.5	-0.4	0.2	-0.3
c1ccc2[nH]c(CNc3nc(Nc4ccncn4)nc4c3ncn4-c3ccsc3)nc2c1	-0.9	-1.6	-0.2	82.3*
COc1cc(/C=C2\N=C(c3ccccc3)NNC2=O)cc(OC)c1OC	-1.9	-0.3	0.0	49.1*
COCCNC(=O)C(OC(=O)c1ccco1)c1ccccc1OC (stereo not drawn)	8.6	-0.5	1.9*	13.9
